# Screens from PubChem BioAssay.
# Rows were chosen to be rich in hits. Some 2.4% of all compounds tested hit in one or more screens of this group.
# PHOSPHO1 block = blocks human PHOSPHO1 phosphatase activity. Q8TCT1. recombinant PHOSPHO1, absorbance phosphatase assay. inhibition, % at 13.3 µM. actives 1.1% (n = 290,000). AID 1565; in the data active means inhibition above about 60%
# Target sequence (Q8TCT1 whole entry, looked up): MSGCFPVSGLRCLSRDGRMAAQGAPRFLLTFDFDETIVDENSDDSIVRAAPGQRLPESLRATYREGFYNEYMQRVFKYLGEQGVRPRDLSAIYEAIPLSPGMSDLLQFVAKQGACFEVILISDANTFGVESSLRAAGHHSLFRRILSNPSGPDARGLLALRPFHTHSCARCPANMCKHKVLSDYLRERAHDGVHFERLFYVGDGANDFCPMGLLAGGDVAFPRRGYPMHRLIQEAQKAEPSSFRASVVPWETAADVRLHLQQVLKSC
# MLLE-PAM2 inh = blocks PAM2 peptide binding to the PABP1 MLLE domain; P11940; GST-MLLE / FITC-PAM2 fluorescence polarization; inhibition, % at 20 µM; actives 0.36% (n = 360,000); AID 588489; in the data active means inhibition above about 35%, passing the limit was not always enough;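 further: plate controls were DMSO wells with GST-MLLE for no effect and wells lacking GST-MLLE protein for full effect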
# PABP FP inh = blocks human PABP binding to poly(A) RNA; P11940; fluorescence polarization; calls only at 35 µM; actives 1% (n = 290,000);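 further: calls also rest on retests at 20 µM and on dose response follow-up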
# HMGR II inh = inhibitors of class II HMG-CoA reductase from Enterococcus faecalis. purified E. faecalis HMGR, NADPH absorbance 340 nm kinetic. inhibition, % at 10 µM. actives 0.41% (n = 190,000);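 active means inhibition above a set limit, the median over all tested compounds plus 3 SD, cut at about 9.5% in these data; inconclusive means no clear call, values can overlap the other calls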;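 further: enzyme runs in reverse so mevalonate oxidation gives rising NADPH absorbance; 0% = complete reaction with DMSO and 100% = background rate lacking mevalonate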
# eIF4H FP inh = inhibitors of RNA binding by human eIF4H. Q15056. eIF4H fluorescence polarization binding assay. inhibition, % at 35 µM. actives 0.94% (n = 290,000). AID 2012;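 further: calls also rest on retests at 20 µM and on dose response follow-up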
# Active calls of the source: *; i = inactive; ? = inconclusive; . = no result given; + = active, no number. Unless noted, how the calls were made is not given here.
SMILES,PHOSPHO1 block,MLLE-PAM2 inh,PABP FP inh,HMGR II inh,eIF4H FP inh
O=C(c1ccccc1)N1CCN(CC(O)Cn2ccc3ccccc32)CC1 (stereo not given),65.5*,-7.4,i,.,18.9
Cc1cc(C(=O)Nc2cccc3c2O[C@@H](CN(C)S(C)(=O)=O)[C@H](C)CN([C@@H](C)CO)C3=O)n(C)n1,.,4.8,.,.,.
CC1CC(C)(C)NC(=S)N1CCC(=O)Nc1ccc2c(c1)OCCO2 (stereo not given),-58.3,0.4,i,3.9,-9.4
COc1ccc(C(=O)O/N=C/c2ccc(S(=O)(=O)c3ccc(Cl)cc3)nc2)cc1,.,-11.5,.,.,.
CCOC(=O)c1ccc(NC(=O)C2CCN(C(=O)c3ccc(OC)c(OC)c3)CC2)cc1,-22.9,2.5,i,1.4,0.1
O=C(O)C(Cc1ccccc1)N1C(=O)/C(=C/C=C/c2ccco2)SC1=S (stereo not given),16.6,-40.6,+,.,84.6*
CCOC(=O)c1cc(S(=O)(=O)NCc2ccc3c(c2)OCO3)cn1C,61.6*,-4.7,i,.,-2.8
CCN(C)Cc1c(C(=O)N2CCc3ccccc3C2)nc2ccc(Cl)cn12,19.5,-0.7,i,-7.9,26.2
O=[N+]([O-])c1ccc(Cl)c2c1C1C=CCC1C(c1ccccn1)N2 (stereo not given),7.5,3.2,i,1.5,104.1
CCc1ccc(NC(=O)c2ccc3c(c2)C(=O)N(Cc2ccco2)C3=O)cc1,4.9,15.6,+,4.1,56.7*
Cc1[nH]c2ccccc2c1N=Nc1ccccc1C(=O)O,-1.5,-16.2,+,-3.6,98.7
COc1ccc(OCC(=O)NC(=S)Nc2ccc(S(=O)(=O)Nc3cc(OC)nc(OC)n3)cc2)cc1,-7.4,48.6*,i,-0.2,-3.7
Cc1cc(S(=O)(=O)N2CCCC(N(C)CCc3ccccn3)C2)c(C)s1 (stereo not given),75.4*,16.1,i,.,-2.5
COC(=O)CCCCCCCCCC[N+]1(C)CCCCC1,-23.9,-134.0,i,0.8,-6.3
CC(C)c1ccc(C2NC(=O)CCC2[N+](=O)[O-])cc1 (stereo not given),43.6,4.5,i,10.1*,-9.7
CCCCCCCCCCCNC(=O)c1ccoc1C,-1.1,0.7,i,-5.2,-0.8
Cc1cc(N2C(=O)C(O)=C(C(=O)c3cc4ccccc4o3)C2c2ccc(OC(C)C)cc2)no1 (stereo not given),15.9,7.6,i,.,8.6
CCN1C(=NCCc2cccs2)N[C@@H](c2cccs2)C(C(=O)OC)=C1C,-103.2,-116.8,+,.,0.2
C/C(=N\NC(=O)c1cc(O)ccc1O)c1cccc(NC(=O)c2ccc(Cl)cc2)c1,46.2,12.0,+,.,90.0*
COc1c2c(c(CCC(=O)O)c3c1C=CC(C)(C)O3)OC(C)(C)C=C2,.,-2.1,.,.,.
O=c1c2c3n(c(=S)nc2[nH]n1-c1ccccc1)CCCCC3,82.4*,-32.4,i,-1.9,6.7
CN1C(=O)c2ccc(N3CCCC3)cc2C1=O,-11.0,9.8,+,-2.5,71.5*
Cc1ccc2nc(C)cc(C(=O)OCC(=O)Nc3cccnc3Cl)c2c1,60.9*,10.7,i,-4.2,-11.8
CCn1c(C)nc2cc(S(=O)(=O)Nc3ccc(C)cc3)ccc21,-37.7,-139.3,+,-1.7,7.9
Cc1cc(NC(=O)CSc2nnc(-c3cccnc3)n2C)no1,1.7,-2.7,i,-0.9,-2.3
SMILES,PHOSPHO1 block,MLLE-PAM2 inh,PABP FP inh,HMGR II inh,eIF4H FP inh
COc1ccccc1OCC(=O)Sc1ccc(C)cc1,1.8,36.4*,i,1.6,-12.6
NS(=O)(=O)c1ccc2c(c1)C1C=CCC1C(C1CC=CCC1)N2 (stereo not given),3.2,0.5,+,-7.5,53.0*
CCN(CC)Cc1c(C(=O)N2CCc3ccccc3C2)nc2ccc(Cl)cn12,49.0,-0.3,?,17.4*,?
O=C(O)CCCN1C(=O)/C(=C/C=C/c2ccco2)SC1=S,6.2,5.5,+,.,97.7*
Cc1ccc(SC2=C(Sc3ccc(C)cc3)C(=O)c3ccccc3C2=O)cc1,24.6,39.8,i,.,5.8
Cc1cc(C)c2c(=O)[nH]c(=O)n(Cc3ccccc3)c2n1,4.7,-73.5,+,2.0,103.1*
CCC(CC)Nc1ccc(C(CC(N)=O)NC(=O)Cc2cccc3ccccc23)cc1[N+](=O)[O-] (stereo not given),-7.3,-44.0,+,.,78.0
CCOC1=CC2=C(C(=O)C(Cl)=CC2=O)[C@@H]2CN(S(=O)(=O)c3ccc(C)cc3)[C@@H](c3ccccc3)[C@H]12,.,46.4*,.,.,.
CCCn1c(SCc2nc3sc(C)c(C)c3c(=O)[nH]2)nc2ccccc2c1=O,68.7*,-111.2,i,-2.8,48.0
CC(C)Cn1c(N)c(C(=O)COC(=O)COc2cccc(C(F)(F)F)c2)c(=O)n(C)c1=O,5.1,-2.9,i,.,1.3
O=C(NCCSCc1ccco1)Nc1ccccc1,73.5*,29.5,i,-3.7,1.3
Cc1coc2cc3oc(=O)c(CCC(=O)NCCN4CCOCC4)c(C)c3cc12,33.8,-3.8,i,.,0.1
N=c1c(S(=O)(=O)c2ccc(Cl)cc2)cc2c(=O)n3ccccc3nc2n1CC1CCCO1 (stereo not given),-9.0,1.3,i,.,-5.8
COc1ccc(N2CCC(CNS(=O)(=O)c3cccc(C(F)(F)F)c3)C2)cc1 (stereo not given),79.1*,-11.0,i,-0.3,4.0
N#Cc1c(SCC(N)=O)nc2c(c1-c1ccncc1)CCCC2,12.7,1.1,i,1.5,-1.8
Cc1cccc(Nc2nc(-c3ccccn3)cs2)n1,71.4*,9.1,i,-2.8,6.2
CCn1c(CSc2nc3ccccc3[nH]2)nc2cc(C(=O)O)ccc21,27.6,-33.8,i,-2.2,13.7
Cc1cc(NC(=O)COc2cccc3cccnc23)no1,-16.7,.,i,-3.9,17.6
CC1=C(C(=O)Nc2ccccc2)C(c2cccnc2)n2nc(-c3cccnc3)nc2N1 (stereo not given),-2.3,-5.4,i,-1.2,0.8
Cn1c(/C=C/c2ccccc2)nc2ccccc2c1=O,15.0,7.1,i,.,-5.0
COc1cccc(S(=O)(=O)N(C)C[C@H]2OCc3cnnn3CCCC(=O)N([C@@H](C)CO)C[C@H]2C)c1,.,0.1,.,.,.
COc1ccccc1/C=N/NC(=O)c1[nH]c(C)c(C(=O)N/N=C/c2ccccc2OC)c1C,0.6,12.0,i,-5.6,-8.7
CC(C)C1Nc2ccc(S(N)(=O)=O)cc2C2C=CCC21 (stereo not given),20.1,1.7,i,0.3,23.6
Cn1c(/C=C/c2ccc([N+](=O)[O-])o2)nc2ccccc2c1=O,37.9,-16.6,+,-7.8,?
Cc1ccc(-n2c(CNc3ccc(F)cc3)nnc2SCC(=O)O)cc1,11.7,-24.8,i,0.3,-6.4
Cc1ccc(NS(=O)(=O)c2cccc3nsnc23)cc1,7.9,6.1,i,.,-3.5
Cc1cnc(NC(=O)Nc2ccccc2)c(C)n1,39.9,4.8,i,.,-1.9
CC(C)Cc1cc(C(=O)Nc2c(F)cc(F)cc2Br)no1,6.1,11.4,i,-6.5,60.6*
CCN(CC)c1ccc(C2Nc3cccc4cccc(c34)N2)c(O)c1,28.8,6.5,i,.,10.4
